Most compounds without a hit are left out; they make up all but 3.3% or so of the library.
SARS PLpro yeast – blocks SARS-CoV papain-like protease in a yeast assay; S. cerevisiae expressing SARS-CoV PLpro, growth rescue; Potency, µM (doses to about 32.9 µM), for the others: at the top dose activity, positive = growth rescue, actives largely listed as activators; hit rate 0.19% among 330,000; AID 485353; calls by dose curve; note: 0% is about no effect; nearly all actives have a fitted effect of over 55% in size
AmpC detergent – blocks E. coli AmpC beta-lactamase in detergent assay; AID 485294; AmpC hydrolysis of nitrocefin, absorbance 480 nm, 0.01% Triton; Potency, µM (titrated, usually from 114 µM), inactives show at the top dose activity change, negative = inhibition, usual class: inhibitors; hit rate 0.041% among 370,000;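 note: 0% = no-compound wells and -100% = no-enzyme wells; nearly all actives have a fitted effect of over 25% in size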
Target sequence (P00811 whole entry, looked up): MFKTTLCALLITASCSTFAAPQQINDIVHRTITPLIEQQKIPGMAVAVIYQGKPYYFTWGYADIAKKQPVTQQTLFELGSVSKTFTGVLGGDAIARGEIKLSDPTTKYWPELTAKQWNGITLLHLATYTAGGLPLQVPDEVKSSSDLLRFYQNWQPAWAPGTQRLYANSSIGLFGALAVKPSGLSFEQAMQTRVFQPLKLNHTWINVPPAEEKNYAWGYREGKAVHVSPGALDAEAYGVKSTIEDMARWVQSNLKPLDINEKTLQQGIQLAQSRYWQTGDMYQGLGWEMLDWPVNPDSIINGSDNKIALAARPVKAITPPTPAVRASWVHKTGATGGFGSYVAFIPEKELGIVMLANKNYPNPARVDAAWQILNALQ
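AmpC (5.3 nM in the dispensed reagent) in 20 mM phosphate pH 7.0 with 0.01% (detergent screen) or 0.0001% Triton X-100 was preincubated with compounds for 15 min at room temperature. Nitrocefin was then added from an 800 uM solution, and hydrolysis was followed at 480 nm.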
RE007 growth inh – less growth of the S. pombe RE007 Vpr strain | Potency, µM (highest dose often 92.2 µM), without a hit: top-dose activity change, negative = less growth, actives largely listed as inhibitors | S. pombe RE007 Vpr strain, BacTiter-Glo ATP luminescence, 24 h | hit rate 0.21% among 360,000; active = well fitted falling curve with a large enough effect; inconclusive = small, poorly fitted or top-dose-only effect; inactive = no such curve, though single readings can be large or run the other way; note: % is set by controls: 0 for no effect and ±100 for the full control effect; nearly all actives have a fitted effect of over 50% in size
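Fission yeast RE007 carrying one integrated HIV-1 vpr copy, seeded at OD 0.01 in PMG+AL medium with 23 nL pinned compound. Grown 24 h at 30 degrees; viability read by BacTiter-Glo luminescence after 5 min.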
Tb PYK inh – blocks Trypanosoma brucei pyruvate kinase; Potency, µM (highest dose often 76.8 µM), without a hit: top-dose activity, negative = inhibition, usual class: inhibitors; hit rate 0.12% among 410,000; TbPYK enzyme, Kinase-Glo Plus ATP luminescence, 45 min; Q57TT1; AID 624173; note: % is set by controls: 0 for no effect and ±100 for the full control effect; nearly all actives have a fitted effect of over 50% in size
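Activity of T. brucei pyruvate kinase was followed by Kinase-Glo Plus luminescence after the enzyme reacted 45 min at room temperature with 130 uM ADP (final) and substrate. Test compounds were added before ADP at multiple concentrations.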
AmpC inh no detg – blocks E. coli AmpC beta-lactamase in detergent-free assay | P00811 | AmpC nitrocefin hydrolysis, absorbance 480 nm, 0.0001% Triton | Potency, µM (highest dose often 57.1 µM), without a hit: at the top dose activity change, negative = inhibition, usual class: inhibitors | hit rate 0.52% among 330,000 | AID 485341;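 note: plate controls were no compound for no effect and no enzyme for full effect; nearly all actives have a fitted effect of over 20% in size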
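20 mM phosphate pH 7.0 + 0.01% (detergent screen) or 0.0001% Triton X-100; 5.3 nM AmpC reagent; cpd preinc 15 min RT; nitrocefin (800 uM stock) to start; A480 q20 s × 4 min; Activity was normalised to no-enzyme and no-compound control wells.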
Sm TGR inh – blocks Schistosoma mansoni thioredoxin glutathione reductase; Q962Y6; purified TGR, DTNB reduction, TNB absorbance 405 nm; Potency, µM (top dose mostly 114 µM), inactives show at the highest dose activity change, negative = inhibition, most hits filed as inhibitors; hit rate 3% among 360,000; AID 485364; note: % is set by controls: 0 for no effect and ±100 for the full control effect; nearly all actives have a fitted effect of over 60% in size
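First, TGR (20 nM dispensed) and NADPH were mixed with compound. Second, a 15 min room-temperature incubation followed. Third, further NADPH and then DTNB were added to start the reaction. Finally, TNB absorbance was monitored kinetically.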
Active calls of the source: *; ? = inconclusive; · = not tested or not shown; [ ] = dose if it differs, or a comment. Unless noted, calls come from the whole dose curve; as a rule, active = well fitted curve in the direction sought with a large enough effect; inconclusive = small, poorly fitted or top-dose-only effect, or another doubt; inactive = no such curve, though single readings can be large; an effect the other way counts as inactive or inconclusive. Potency is the fitted concentration of half-maximal effect.

SMILES	SARS PLpro yeast	AmpC detergent	RE007 growth inh	Tb PYK inh	AmpC inh no detg	Sm TGR inh
CC1(C)CC(=O)C(C(c2ccc(Br)cc2)C2C(=O)CC(C)(C)CC2=O)C(=O)C1	-2%	-10%	-11%	-8%	-2%	18µM*
Cc1ccc(Nc2nc3ccc(C)cc3nc2-n2nc(C)cc2C)c(C)c1	·	22%	·	4%	·	10%
O=c1[nH]c2cc3c(cc2cc1CN(Cc1nnnn1C1CCCC1)C1CCCC1)OCCO3	2%	-2%	10%	-2%	-18%	50µM*
O=C(NNC(=O)c1cc2ccccc2cc1O)Nc1ccccc1F	1%	-3%	-1%	-24%	18µM*	-27%
CCOC(=O)C(=Cc1ccc(-n2ccnc2)cc1)C(=O)OCC	-23%	6%	-26%	-6%	3%	13µM*
Cc1cccc(C(=O)OCC(=O)NC(=O)c2ccccc2)c1O	4%	-2%	-1%	-1%	-3%	50µM*
Cc1cccc(-c2nc3c4ccccc4nc(NCc4ccccc4Cl)n3n2)c1	·	19%	·	10%	·	24%
CCCCn1c(=N)n(CC(=O)c2ccc([N+](=O)[O-])cc2)c2ccccc21	-1%	-10%	·	·	-11%	1%
Cc1cc(Cl)ccc1NC(=O)c1cc2ccccn2n1	·	3%	·	0%	·	1%
O=C(NC1CCCCCC1)c1ccc(CS(=O)Cc2cccc(Cl)c2)o1 (stereo not given)	18%	6%	20%	0%	72%	56µM*
CC1CCCN(C(=O)c2ccc(CSc3nc4ccncc4n3Cc3ccccc3)cc2)C1 (stereo not given)	·	3%	·	-4%	·	-14%
Cn1c(NC(=O)/C=C/c2ccco2)cc(=O)n(C)c1=O	-18%	-20%	-4%	-7%	-42%	28µM*
CCn1c(SCC(=O)c2cccs2)nnc1-c1ccco1	3%	-4%	5%	-29%	-14%	45µM*
O=CNn1cnc2c(oc3nc(-c4ccccc4)cc(-c4ccco4)c32)c1=O	-1%	-2%	3%	2%	3%	40µM*
Cc1ccc(Cl)cc1NC(=O)C1CCN(S(=O)(=O)c2cccc3nonc23)CC1	·	17%	·	0%	·	4%
CCc1ccc(NC(=O)CSc2nc(=O)n(Cc3ccco3)c3c2CCC3)cc1	·	-1%	·	-4%	·	45µM*
Cc1cc(C2=CC(C)(c3cc(C)oc3C)Nc3nc(C(F)(F)F)nn32)c(C)o1 (stereo not given)	-2%	7%	·	·	51%	10µM*
CCC(=O)N1N=C(c2cccs2)CC1c1ccco1 (stereo not given)	-1%	7%	4%	5%	6%	?
CCN1CCC(N(Cc2ccc(F)cc2)C(=O)Nc2cccc(C(F)(F)F)c2)CC1	·	17%	·	2%	·	10%
OC(C#CCN1CCCCCC1)(c1ccccc1)c1cccnc1 (stereo not given)	0%	9%	15%	-13%	-7%	14µM*
Cn1cccc1CC(=O)N/N=C/c1ccco1	-2%	5%	11%	-2%	-15%	40µM*
O=C(O)CC1Oc2ccc(Cl)cc2NC1=O (stereo not given)	0%	?	6%	2%	11µM*	-1%
CS(=O)(=O)N(Cc1ccco1)CC(O)Cn1cc(C=O)c2ccccc21 (stereo not given)	10µM*	?	5%	0%	0%	-3%
COCCNC(=S)Nc1ccccn1	0%	2%	3%	-13%	-21%	·
CCn1ccc2c(OCC(=O)NCc3ccc(C)cc3)cccc2c1=O	·	1%	·	0%	·	-15%
SMILES	SARS PLpro yeast	AmpC detergent	RE007 growth inh	Tb PYK inh	AmpC inh no detg	Sm TGR inh
Nc1nonc1-c1nc2ccccc2n1Cc1c(Cl)cccc1Cl	·	5%	·	-6%	·	-18%
CCOC(=O)CCCCC(=O)c1[nH]c(=O)[nH]c1C[n+]1ccccc1	1%	2%	·	·	-14%	6.3µM*
O=C(NCC(c1cccs1)S(=O)(=O)c1ccccc1)c1ccc(C(F)(F)F)cc1 (stereo not given)	·	-1%	·	3%	·	3%
CCN(CC)C(=O)CSC1=N/C(=C/c2ccco2)C(=O)N1c1ccc(OC)c(Cl)c1	10%	7%	-32%	-6%	17%	?
O=C(Cn1cnc([N+](=O)[O-])n1)N/N=C/c1ccc(O)cc1O	21%	4%	-2%	-8%	-22%	3%
CCOc1cc(-c2ccc(OC(=O)c3ccc(C)cc3)c(OC)c2)cc(=O)c2c(C)oc(C)c12	·	-6%	·	-8%	·	-27%
COc1ccccc1NC(=S)NNC(=O)c1nn(C)c(C)c1Cl	8%	-9%	2%	?	-18%	-17%
CCc1ccc(CNC(=O)c2ccc(Cn3c(=O)c4cccn4c4cccnc43)cc2)cc1	·	1%	·	-6%	·	3%
Cc1ccc(CNC(=O)Nc2ccc(F)cc2)n1C	-2%	?	-8%	-1%	4%	14µM*
O=S(=O)(c1cc(O)ccc1O)c1cccc2c(S(=O)(=O)c3cc(O)ccc3O)cccc12	-7%	-10%	12%	?	20µM*	11µM*
NC(=O)C1CCN(C2CC(=O)N(Cc3ccc(N4CCCC4=O)cc3)C2=O)CC1 (stereo not given)	0%	-7%	?	-4%	-17%	35µM*
CC(C)c1ccc2[nH]c(O)c(N=NC(=O)c3cccc(S(=O)(=O)N4CCCCC4)c3)c2c1	-15%	-3%	3%	-3%	6.3µM*	-6%
O=C(c1ccc2c(c1)N(Cc1cccc(Cl)c1)C(=O)c1ccccc1S2(=O)=O)N1CCN(Cc2ccccc2)CC1	·	12%	·	-3%	·	6%
Cc1cc(Cl)ccc1N=c1ssnc1Cl	-18%	-7%	74%	?	-31%	?
CCCOC(=O)c1sc2nc3c(cc2c1N)C(=O)CCC3	-2%	?	6%	-15%	-21%	-2%
O=S(=O)(Nc1cccc(F)c1)c1ccc2[nH]c3c(c2c1)CCCCC3	·	24%	·	5%	·	1%
O=C(CC1C(=O)NCCN1Cc1ccc(Cl)c(F)c1)NCCc1cccnc1 (stereo not given)	0%	4%	-20%	-4%	42%	45µM*
Cc1ccc2[nH]c(O)c(N=Nc3ccccc3C)c2c1	3%	-4%	30%	-18%	-43%	22µM*
Cc1cccc(NC(=O)c2onc3c2CCCC3)c1C	-4%	-3%	4µM*	-11%	-14%	-16%

Screening results as filed in PubChem.
